Data from PubChem BioAssay (Tox21).
Records with an inconclusive call do not appear. A call without a number means that no potency is given here. Active and inactive are the calls of the source. Calls follow the shape of the dose curve; as a rule, active = well fitted curve in the direction sought with a large enough effect in the repeat runs; inconclusive = weak or mixed curves; inactive = no such curve, though single readings can be large; an effect the other way counts as inactive or inconclusive.

How the values were obtained:
[1] = A CellTox Green Cytotoxicity Assay to monitor cytotoxicity in HepG2 cells - 16 hour (AID 1224876); also: nearly all actives have a fitted effect of over 45% in size; also: potency is read from the fitted curve at half-maximal effect
In short: (§1)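 Real-time cytotoxicity: fluorescence of a cell-impermeant cyanine dye binding DNA of dead HepG2 cells, measured repeatedly (0–40 h) during compound exposure at 37 C. Cells seeded 600/well with reagent, dosed after 5 h.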

[2] = qHTS RealTime-Glo MT Cell Viability Assay in HepG2 cells - 32 hour (AID 1224877); also: nearly all actives have a fitted effect of over 55% in size
In short: (§2)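 HepG2 suspension premixed with RealTime-Glo reagents is plated at 600 cells per well and left 5 h at 37 C/5% CO2. Compounds in DMSO then go in, and bioluminescence reflecting viable cell number is recorded over 40 h.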

[3] = A CellTox Green Cytotoxicity Assay to monitor cytotoxicity in HepG2 cells - 24 hour (AID 1224878); also: nearly all actives have a fitted effect of over 45% in size; also: potency is read from the fitted curve at half-maximal effect
In short: as §1

[4] = A CellTox Green Cytotoxicity Assay to monitor cytotoxicity in HepG2 cells - 40 hour (AID 1224879); also: nearly all actives have a fitted effect of over 40% in size; also: potency is read from the fitted curve at half-maximal effect
In short: as §1

[5] = A CellTox Green Cytotoxicity Assay to monitor cytotoxicity in HepG2 cells - 0 hour (AID 1224882); also: nearly all actives have a fitted effect of over 35% in size; also: potency is read from the fitted curve at half-maximal effect
In short: as §1

[6] = A CellTox Green Cytotoxicity Assay to monitor cytotoxicity in HEK293 cells - 8 hour (AID 1224884); also: nearly all actives have a fitted effect of over 35% in size; also: potency is read from the fitted curve at half-maximal effect
In short: (§3)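 Fluorescence from a DNA-binding dye excluded by viable cells was measured repeatedly in the same HEK293 wells (600 cells/well) during continuous compound exposure at 37 C. Each assay gives one read point: 0, 8, 16, 24, 32 or 40 h.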

[7] = qHTS RealTime-Glo MT Cell Viability Assay in HepG2 cells - 16 hour (AID 1224885); also: nearly all actives have a fitted effect of over 50% in size; also: potency is read from the fitted curve at half-maximal effect
In short: as §2

[8] = qHTS RealTime-Glo MT Cell Viability Assay in HepG2 cells - 0 hour (AID 1224889); also: nearly all actives have a fitted effect of over 50% in size
In short: as §2

[9] = A CellTox Green Cytotoxicity Assay to monitor cytotoxicity in HepG2 cells - 8 hour (AID 1224890); also: nearly all actives have a fitted effect of over 45% in size; also: potency is read from the fitted curve at half-maximal effect
In short: as §1

[10] = qHTS assay to identify small molecule antagonists of the estrogen receptor alpha (ER-alpha) signaling pathway using the BG1 cell line in the presence of 0.1 nM 17-beta-estradiol - cell viability counter screen (AID 1259241); also: nearly all actives have a fitted effect of over 40% in size; also: potency is read from the fitted curve at half-maximal effect
In short: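 In this screen, hormone-deprived VM7Luc4E2 cells were seeded at 4,000 per well, dosed with compound and 0.1 nM estradiol final, and incubated 22 hr at 37C and 5% CO2; fluorogenic live-cell protease signal reported viability.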

[11] = qHTS assay to identify small molecule antagonists of the androgen receptor (AR) signaling pathway using the MDA cell line in the presence of 0.5 nM R1881 - cell viability counter screen (AID 1259242); also: nearly all actives have a fitted effect of over 45% in size
In short: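 Live-cell protease activity was measured by CellTiter-Fluor fluorescence after 30 min. Before that, MDA-kb2 MMTV-luciferase cells had 16 hr at 37C without CO2, exposed to test compounds and 0.5 nM R1881 final.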

[12] = biological target: Androgen receptor (Homo sapiens) (UniProt P10275); experiment: qHTS assay to identify small molecule antagonists of the androgen receptor (AR) signaling pathway using the MDA cell line in the presence of 0.5 nM R1881 (AID 1259243); also: nearly all actives have a fitted effect of over 50% in size
Sequence of Androgen receptor (Homo sapiens) (P10275 whole entry, looked up): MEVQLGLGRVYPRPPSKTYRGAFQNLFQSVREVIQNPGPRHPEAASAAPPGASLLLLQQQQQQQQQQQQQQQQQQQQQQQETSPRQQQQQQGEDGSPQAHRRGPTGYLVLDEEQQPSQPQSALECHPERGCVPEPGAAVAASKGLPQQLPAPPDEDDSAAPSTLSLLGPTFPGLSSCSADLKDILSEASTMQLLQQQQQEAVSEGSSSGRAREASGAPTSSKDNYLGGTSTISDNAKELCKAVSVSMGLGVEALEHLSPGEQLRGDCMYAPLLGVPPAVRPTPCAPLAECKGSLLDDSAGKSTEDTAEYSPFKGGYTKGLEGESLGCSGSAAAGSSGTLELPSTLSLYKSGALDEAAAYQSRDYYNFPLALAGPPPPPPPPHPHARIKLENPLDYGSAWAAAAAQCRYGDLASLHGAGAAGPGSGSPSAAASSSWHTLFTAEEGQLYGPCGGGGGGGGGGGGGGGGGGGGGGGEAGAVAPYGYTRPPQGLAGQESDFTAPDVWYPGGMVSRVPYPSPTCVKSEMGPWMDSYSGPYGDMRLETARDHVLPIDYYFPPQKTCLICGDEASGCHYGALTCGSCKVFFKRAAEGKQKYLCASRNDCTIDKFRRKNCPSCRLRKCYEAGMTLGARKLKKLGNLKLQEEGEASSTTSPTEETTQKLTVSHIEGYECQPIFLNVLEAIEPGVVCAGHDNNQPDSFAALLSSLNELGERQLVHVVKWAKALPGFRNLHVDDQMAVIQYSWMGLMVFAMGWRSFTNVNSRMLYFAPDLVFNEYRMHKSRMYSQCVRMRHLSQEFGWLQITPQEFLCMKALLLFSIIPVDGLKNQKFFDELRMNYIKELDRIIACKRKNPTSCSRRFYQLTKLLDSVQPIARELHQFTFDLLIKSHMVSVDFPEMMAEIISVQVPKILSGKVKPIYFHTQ
In short: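 Luminescent reporter readout (ONE-Glo, 30 min, room temperature) after 16 hr co-treatment of MDA-kb2 cells with test compounds and 0.5 nM R1881 final, at 37C without CO2. The MMTV-driven luciferase responds to both AR and GR.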

[13] = qHTS RealTime-Glo MT Cell Viability Assay in HEK293 cells - 0 hour (AID 1224880)
In short: (§4)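 Luminescence, which tracks viable cell number through reduction of the prosubstrate to a NanoLuc substrate, was read over continuous 37 C culture. Cells (600/well) were premixed with reagent and rested 5 h before 23 nL of compound in DMSO was pinned.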

[14] = A CellTox Green Cytotoxicity Assay to monitor cytotoxicity in HepG2 cells - 32 hour (AID 1224883); also: nearly all actives have a fitted effect of over 50% in size; also: potency is read from the fitted curve at half-maximal effect
In short: as §1

[15] = qHTS RealTime-Glo MT Cell Viability Assay in HEK293 cells - 8 hour (AID 1224887); also: nearly all actives have a fitted effect of over 50% in size; also: potency is read from the fitted curve at half-maximal effect
In short: as §4

[16] = A CellTox Green Cytotoxicity Assay to monitor cytotoxicity in HEK293 cells - 24 hour (AID 1224875); also: nearly all actives have a fitted effect of over 45% in size; also: potency is read from the fitted curve at half-maximal effect
In short: as §3

[17] = A CellTox Green Cytotoxicity Assay to monitor cytotoxicity in HEK293 cells - 32 hour (AID 1224881); also: nearly all actives have a fitted effect of over 40% in size; also: potency is read from the fitted curve at half-maximal effect
In short: as §3

[18] = A CellTox Green Cytotoxicity Assay to monitor cytotoxicity in HEK293 cells - 16 hour (AID 1224888); also: nearly all actives have a fitted effect of over 35% in size; also: potency is read from the fitted curve at half-maximal effect
In short: as §3

[19] = qHTS RealTime-Glo MT Cell Viability Assay in HEK293 cells - 24 hour (AID 1224886)
In short: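 Reads taken at 0, 8, 16, 24, 32 and 40 h from the same wells. HEK293 cells (600/well) carried RealTime-Glo reagents from seeding, with compound added after a 5 h settle at 37 C.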

Row | Structure (SMILES) | Potency [1] | Potency [2] | Potency [3] | Potency [4] | Potency [5] | Potency [6] | Potency [7] | Potency [8] | Potency [9] | Potency [10] | Potency [11] | Potency [12] | Potency [13] | Potency [14] | Potency [15] | Potency [16] | Potency [17] | Potency [18] | Potency [19]
1 | Cc1ccc(C2OC[C@@H]3OC(c4ccc(C)cc4)O[C@H]([C@H](O)CO)[C@@H]3O2)cc1 (stereo not given in full) | inactive | inactive | inactive | inactive | inactive | inactive | inactive | inactive | inactive | inactive | inactive | inactive |  |  |  |  |  |  | 
2 | O=C(Cl)c1ccc(Cl)cc1Cl |  |  |  | 54.9 µM (active) | inactive |  |  | inactive | inactive | inactive | inactive |  | inactive | 54.9 µM (active) | inactive |  |  |  | 
3 | CC(C)(C)C1=CC(=O)C(C(C)(C)C)=CC1=O | inactive | inactive | inactive | inactive | inactive | inactive | inactive |  |  | inactive | inactive |  | inactive | inactive |  | inactive | inactive | inactive | 
4 | CCCCCCCCCCCCN1CCCC1=O |  |  |  |  | inactive |  |  | inactive |  | inactive | inactive |  | inactive |  |  |  |  |  | 
5 | CN(C/C=C/c1ccccc1)Cc1cccc2ccccc12 |  |  | 23.9 µM (active) | 21.3 µM (active) | 19 µM (active) | 19 µM (active) |  | inactive | 23.9 µM (active) | inactive | inactive |  | inactive |  | inactive | 19 µM (active) | 19 µM (active) | 19 µM (active) | 
6 | C=COCCCC |  | inactive | inactive | inactive | inactive | inactive | inactive | inactive |  | inactive | inactive | inactive |  | inactive |  | inactive |  | inactive | 
7 | O=C1OC2(c3ccccc31)c1ccc(O)c(Br)c1Oc1c2ccc(O)c1Br |  | inactive |  |  |  |  |  |  | 12.3 µM (active) | inactive |  | inactive |  |  |  | 6.92 µM (active) |  | 21.9 µM (active) | 
8 | NCc1cccc(C2CCN(C(=O)c3ccc(C#Cc4ccccc4F)o3)CC2)c1 | 38.9 µM (active) |  | 38.9 µM (active) | 43.6 µM (active) | inactive |  | 49 µM (active) |  | 49 µM (active) | 68.6 µM (active) |  |  | inactive | 43.6 µM (active) | 43.6 µM (active) | 49 µM (active) |  | 49 µM (active) | 54.9 µM (active)
